The source made the active and inactive calls.
What was measured:
[1] = system: PRMT1 (protein arginine N-methyltransferase 1); experiment: PRMT1 binders on small-molecule microarrays, primary screen, biochemical, small-molecule microarray, 635 nm fluorescence (AID 1088); conditions: small-molecule microarray binding, higher = more signal;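 note: binding of Prmt1 protein to compounds spotted on small-molecule microarray slides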
[2] = yeast growth modulation, basal conditions, primary screen, YJM789 clinical isolate, OD600, 24 h (AID 1089);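 note: growth of clinical yeast isolate S. cerevisiae YJM 789 seeded 1000 cells per well; test concentration not given here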; conditions: S. cerevisiae YJM789 growth, higher = more signal, called active from +8 up or from −8 down
[3] = fission yeast growth modulation, primary screen, strain 972, OD600, 24 h, no modulator (AID 1090);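 note: basal condition with compound alone and no growth modifier present; test concentration not given here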; conditions: S. pombe 972 growth, higher = more signal, called active from +8 up or from −8 down
[4] = S. cerevisiae growth modulation with rapamycin, primary screen, strain BY4716, OD600, 96 h (AID 1091); conditions: higher = more signal, called active from +8 up or from −8 down; note: test concentration not given here
[5] = molecular target: Torsin-1A-interacting protein 2 (Homo sapiens) (UniProt Q8NFQ8); experiment: LULL1 binders on small-molecule microarray, primary screen, cell lysate, human LULL1 lysate, 635/667 nm fluorescence (AID 1092); conditions: hLULL1 lysate binding, 635 nm fluorescence, higher = more signal;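 note: probe is lysate of COS7 cells overexpressing human LULL1; score merges per-feature 667 nm fluorescence with signal-to-noise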
[6] = E. coli growth modulation, two-sided OD650, primary screen, E. coli filamentation project, strain DRC41, 24 h (AID 1093); conditions: OD650, 24 h, higher = more signal, called active from +8 up or from −8 down;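 note: MC1000 strain lacking acrAB efflux and sulA so SOS filamentation is blocked; test concentration not given here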
[7] = small-molecule microarray binders of probe aLefty2, primary screen, biochemical, biotinylated probe, 635/667 nm fluorescence (AID 1094); conditions: higher = more signal;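 note: score merges spot fluorescence near 667 nm with spot signal-to-noise ratio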
[8] = system: Noggin (protein binding on small-molecule microarray); experiment: Noggin binders on small-molecule microarray, primary screen, biochemical, 635/667 nm fluorescence (AID 1095); conditions: 635 nm fluorescence, higher = more signal;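 note: score merges 667 nm feature fluorescence with signal to noise over triplicate slides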
[9] = molecular target: Neurogenic locus notch homolog protein 3 (Homo sapiens) (UniProt Q9UM47); experiment: NOTCH3 binders on small-molecule microarray, primary screen, biochemical, 635/667 nm fluorescence (AID 1096); conditions: NOTCH3 binding, 635 nm fluorescence, higher = more signal
[10] = small-molecule microarray binders of probe aEGFR, primary screen, biochemical, biotinylated probe, 635/667 nm fluorescence (AID 1097); conditions: higher = more signal;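 note: probe is a biotinylated anti-EGFR antibody binding compounds printed on slides; score combines fluorescence near 667 nm and signal to noise of each spot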
[11] = system: Plasmodium falciparum Sir2 (PF13_0152, Sir2A); experiment: pfSir2 binders on small-molecule microarrays, primary screen, biochemical, small-molecule microarray, 635 nm fluorescence (AID 1098); conditions: small-molecule microarray binding, fluorescence 635 nm; higher = more signal;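 note: score merges spot fluorescence intensity with its signal-to-noise ratio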
[12] = small-molecule microarray binders of probe aDKK1, primary screen, biochemical, biotinylated probe, 635/667 nm fluorescence (AID 1099); conditions: higher = more signal;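 note: score merges 667nm spot fluorescence with signal to noise across triplicate slides; reference of the scale not given here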
[13] = small-molecule microarray binders of probe aCHRDL2, primary screen, biochemical, biotinylated probe, 635/667 nm fluorescence (AID 1100); conditions: higher = more signal
[14] = splicing luciferase reporter signal modulators, primary screen, spliceosome inhibition project, cell-based, HEK293, splice +/- reporter (AID 1101); conditions: luminescence, 24 h, higher = more signal, called active from +8 up or from −8 down;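 note: HEK293 cells carrying a splicing-competent luciferase reporter gene; test concentration not given here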
[15] = molecular target: Fibroblast growth factor 10 (Homo sapiens) (UniProt O15520); experiment: FGF10 binders on small-molecule microarrays, primary screen, biochemical, small-molecule microarray, 635 nm fluorescence (AID 1102); conditions: FGF10 binding, fluorescence 635 nm, higher = more signal
[16] = system: glycogen synthase kinase-3 (GSK3A per assay name; protocol says GSK3B); experiment: GSK3 binders on small-molecule microarrays, primary screen, biochemical, small-molecule microarray, 635 nm fluorescence, GSK3A (AID 1103); conditions: small-molecule microarray binding, fluorescence 635 nm; higher = more signal; note: the record names both GSK3A and GSK3B
[17] = molecular target: Epidermal growth factor receptor (Homo sapiens) (UniProt P00533); experiment: EGFR binders on small-molecule microarrays, primary screen, biochemical, small-molecule microarray, 635 nm fluorescence (AID 1104); conditions: EGFR binding, higher = more signal;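 note: score merges 667 nm emission intensity with spot signal to noise over triplicate slides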
[18] = molecular target: Follistatin-related protein 3 (Homo sapiens) (UniProt O95633); experiment: FSTL3 binders on small-molecule microarrays, primary screen, biochemical, small-molecule microarray, 635 nm fluorescence (AID 1105); conditions: FSTL3 binding, higher = more signal;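 note: score merges emission near 667 nm and signal to noise per printed spot across three slides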
[19] = molecular target: Dickkopf-related protein 1 (Homo sapiens) (UniProt O94907); experiment: DKK1 binders on small-molecule microarrays, primary screen, biochemical, small-molecule microarray, 635 nm fluorescence scan (AID 1106); conditions: DKK1 binding, higher = more signal;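 note: score merges emission near 667 nm with signal to noise over three replicate slides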
[20] = system: Inhibin beta A chain (activin A); experiment: INHBA (activin A) binders on microarrays, primary screen, biochemical, small-molecule microarray, 635 nm fluorescence scan (AID 1107); conditions: small-molecule microarray binding, higher = more signal;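 note: mouse activin A protein probed at 4.33 µg/mL on printed slides; score merges bound-protein fluorescence near 667 nm with spot signal-to-noise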

Chain of Dickkopf-related protein 1 (Homo sapiens) (O94907 whole entry, looked up): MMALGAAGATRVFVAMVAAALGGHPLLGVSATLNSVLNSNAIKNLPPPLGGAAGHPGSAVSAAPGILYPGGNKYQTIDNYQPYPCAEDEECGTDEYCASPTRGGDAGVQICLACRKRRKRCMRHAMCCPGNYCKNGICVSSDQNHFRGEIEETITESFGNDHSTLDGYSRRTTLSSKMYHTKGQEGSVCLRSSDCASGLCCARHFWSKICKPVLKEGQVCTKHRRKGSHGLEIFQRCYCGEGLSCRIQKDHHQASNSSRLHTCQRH
Chain of Follistatin-related protein 3 (Homo sapiens) (O95633 whole entry, looked up): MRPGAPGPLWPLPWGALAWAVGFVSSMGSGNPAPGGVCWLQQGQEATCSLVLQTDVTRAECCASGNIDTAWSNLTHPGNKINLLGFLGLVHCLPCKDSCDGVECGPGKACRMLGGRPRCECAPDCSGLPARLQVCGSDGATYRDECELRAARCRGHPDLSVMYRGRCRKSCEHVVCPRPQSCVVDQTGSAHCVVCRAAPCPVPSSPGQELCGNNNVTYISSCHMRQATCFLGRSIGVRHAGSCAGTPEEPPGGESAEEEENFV
Chain of Torsin-1A-interacting protein 2 (Homo sapiens) (Q8NFQ8 whole entry, looked up): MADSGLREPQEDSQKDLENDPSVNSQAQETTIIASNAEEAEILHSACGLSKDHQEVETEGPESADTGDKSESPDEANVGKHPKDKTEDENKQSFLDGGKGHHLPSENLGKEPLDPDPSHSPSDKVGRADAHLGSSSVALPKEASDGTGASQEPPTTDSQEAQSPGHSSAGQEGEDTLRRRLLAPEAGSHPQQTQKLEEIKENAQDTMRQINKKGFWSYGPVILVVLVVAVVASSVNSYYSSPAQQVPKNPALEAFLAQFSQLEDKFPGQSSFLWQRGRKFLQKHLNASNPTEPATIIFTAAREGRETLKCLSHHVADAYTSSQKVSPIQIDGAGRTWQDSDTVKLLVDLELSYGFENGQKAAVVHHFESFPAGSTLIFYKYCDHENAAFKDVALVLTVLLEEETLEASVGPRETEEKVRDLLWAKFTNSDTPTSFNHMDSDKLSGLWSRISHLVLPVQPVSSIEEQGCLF
Chain of Fibroblast growth factor 10 (Homo sapiens) (O15520 whole entry, looked up): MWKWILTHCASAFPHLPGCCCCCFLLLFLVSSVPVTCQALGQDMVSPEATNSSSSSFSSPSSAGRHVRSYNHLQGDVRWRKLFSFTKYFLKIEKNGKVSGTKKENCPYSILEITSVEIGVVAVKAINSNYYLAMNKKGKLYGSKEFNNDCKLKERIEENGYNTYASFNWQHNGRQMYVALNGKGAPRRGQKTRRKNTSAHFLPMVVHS
Chain of Neurogenic locus notch homolog protein 3 (Homo sapiens) (Q9UM47 whole entry, looked up): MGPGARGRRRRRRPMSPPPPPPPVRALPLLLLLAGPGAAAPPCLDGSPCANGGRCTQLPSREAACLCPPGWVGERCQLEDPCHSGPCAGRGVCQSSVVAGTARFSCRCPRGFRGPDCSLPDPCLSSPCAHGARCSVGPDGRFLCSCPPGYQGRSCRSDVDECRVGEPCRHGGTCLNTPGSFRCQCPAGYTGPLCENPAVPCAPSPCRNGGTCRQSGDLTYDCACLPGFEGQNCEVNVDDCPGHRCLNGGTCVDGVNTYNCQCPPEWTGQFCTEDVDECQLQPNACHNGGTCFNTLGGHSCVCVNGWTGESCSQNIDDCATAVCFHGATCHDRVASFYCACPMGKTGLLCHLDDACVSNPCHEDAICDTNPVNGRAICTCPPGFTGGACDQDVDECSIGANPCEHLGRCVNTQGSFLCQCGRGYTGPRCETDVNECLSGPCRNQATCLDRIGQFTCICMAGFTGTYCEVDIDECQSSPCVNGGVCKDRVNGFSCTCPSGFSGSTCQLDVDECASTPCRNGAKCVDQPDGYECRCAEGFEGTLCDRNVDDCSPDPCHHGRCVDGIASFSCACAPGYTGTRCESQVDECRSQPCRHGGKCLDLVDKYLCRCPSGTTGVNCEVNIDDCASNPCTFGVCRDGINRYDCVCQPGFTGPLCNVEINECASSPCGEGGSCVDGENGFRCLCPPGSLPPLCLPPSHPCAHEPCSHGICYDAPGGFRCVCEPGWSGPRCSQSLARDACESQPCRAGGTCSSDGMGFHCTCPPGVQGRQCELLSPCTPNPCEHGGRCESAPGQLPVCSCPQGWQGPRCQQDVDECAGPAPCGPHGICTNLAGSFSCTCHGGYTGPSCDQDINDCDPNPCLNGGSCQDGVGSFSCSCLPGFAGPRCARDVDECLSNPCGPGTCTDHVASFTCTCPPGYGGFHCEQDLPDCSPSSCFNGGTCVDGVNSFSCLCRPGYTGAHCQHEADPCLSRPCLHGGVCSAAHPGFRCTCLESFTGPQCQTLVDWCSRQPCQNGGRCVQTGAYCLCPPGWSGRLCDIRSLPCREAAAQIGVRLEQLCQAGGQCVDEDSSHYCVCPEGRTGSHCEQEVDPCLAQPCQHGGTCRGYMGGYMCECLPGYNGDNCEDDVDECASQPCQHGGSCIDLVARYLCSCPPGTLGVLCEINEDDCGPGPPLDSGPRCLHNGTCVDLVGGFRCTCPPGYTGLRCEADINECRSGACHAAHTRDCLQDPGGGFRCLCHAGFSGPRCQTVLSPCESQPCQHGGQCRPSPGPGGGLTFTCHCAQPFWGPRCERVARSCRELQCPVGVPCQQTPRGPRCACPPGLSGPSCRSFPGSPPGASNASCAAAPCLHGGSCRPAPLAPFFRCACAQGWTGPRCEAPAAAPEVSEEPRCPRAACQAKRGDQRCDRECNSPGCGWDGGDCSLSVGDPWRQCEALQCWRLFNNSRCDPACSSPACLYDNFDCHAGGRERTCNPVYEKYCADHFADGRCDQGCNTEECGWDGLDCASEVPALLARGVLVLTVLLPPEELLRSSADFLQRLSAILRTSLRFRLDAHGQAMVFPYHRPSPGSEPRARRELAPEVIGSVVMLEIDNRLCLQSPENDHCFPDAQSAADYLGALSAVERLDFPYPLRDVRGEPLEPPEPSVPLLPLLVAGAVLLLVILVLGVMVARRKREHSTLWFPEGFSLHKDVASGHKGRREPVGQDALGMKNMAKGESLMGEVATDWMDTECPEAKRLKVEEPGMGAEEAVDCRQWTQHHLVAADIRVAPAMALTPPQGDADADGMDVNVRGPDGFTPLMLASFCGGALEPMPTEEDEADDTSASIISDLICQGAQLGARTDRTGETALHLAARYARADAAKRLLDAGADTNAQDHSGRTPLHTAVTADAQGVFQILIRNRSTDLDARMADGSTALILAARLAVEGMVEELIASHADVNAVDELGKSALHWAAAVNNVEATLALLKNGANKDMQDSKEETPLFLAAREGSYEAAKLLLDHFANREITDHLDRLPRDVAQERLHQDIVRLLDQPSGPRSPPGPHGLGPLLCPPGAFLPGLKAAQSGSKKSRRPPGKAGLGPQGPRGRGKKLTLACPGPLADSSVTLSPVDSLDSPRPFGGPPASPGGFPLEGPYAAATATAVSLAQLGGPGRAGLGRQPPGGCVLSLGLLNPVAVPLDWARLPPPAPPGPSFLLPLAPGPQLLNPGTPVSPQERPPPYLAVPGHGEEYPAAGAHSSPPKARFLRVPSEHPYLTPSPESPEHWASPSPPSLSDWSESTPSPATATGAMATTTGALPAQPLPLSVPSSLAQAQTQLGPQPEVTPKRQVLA
Chain of Epidermal growth factor receptor (Homo sapiens) (P00533 whole entry, looked up): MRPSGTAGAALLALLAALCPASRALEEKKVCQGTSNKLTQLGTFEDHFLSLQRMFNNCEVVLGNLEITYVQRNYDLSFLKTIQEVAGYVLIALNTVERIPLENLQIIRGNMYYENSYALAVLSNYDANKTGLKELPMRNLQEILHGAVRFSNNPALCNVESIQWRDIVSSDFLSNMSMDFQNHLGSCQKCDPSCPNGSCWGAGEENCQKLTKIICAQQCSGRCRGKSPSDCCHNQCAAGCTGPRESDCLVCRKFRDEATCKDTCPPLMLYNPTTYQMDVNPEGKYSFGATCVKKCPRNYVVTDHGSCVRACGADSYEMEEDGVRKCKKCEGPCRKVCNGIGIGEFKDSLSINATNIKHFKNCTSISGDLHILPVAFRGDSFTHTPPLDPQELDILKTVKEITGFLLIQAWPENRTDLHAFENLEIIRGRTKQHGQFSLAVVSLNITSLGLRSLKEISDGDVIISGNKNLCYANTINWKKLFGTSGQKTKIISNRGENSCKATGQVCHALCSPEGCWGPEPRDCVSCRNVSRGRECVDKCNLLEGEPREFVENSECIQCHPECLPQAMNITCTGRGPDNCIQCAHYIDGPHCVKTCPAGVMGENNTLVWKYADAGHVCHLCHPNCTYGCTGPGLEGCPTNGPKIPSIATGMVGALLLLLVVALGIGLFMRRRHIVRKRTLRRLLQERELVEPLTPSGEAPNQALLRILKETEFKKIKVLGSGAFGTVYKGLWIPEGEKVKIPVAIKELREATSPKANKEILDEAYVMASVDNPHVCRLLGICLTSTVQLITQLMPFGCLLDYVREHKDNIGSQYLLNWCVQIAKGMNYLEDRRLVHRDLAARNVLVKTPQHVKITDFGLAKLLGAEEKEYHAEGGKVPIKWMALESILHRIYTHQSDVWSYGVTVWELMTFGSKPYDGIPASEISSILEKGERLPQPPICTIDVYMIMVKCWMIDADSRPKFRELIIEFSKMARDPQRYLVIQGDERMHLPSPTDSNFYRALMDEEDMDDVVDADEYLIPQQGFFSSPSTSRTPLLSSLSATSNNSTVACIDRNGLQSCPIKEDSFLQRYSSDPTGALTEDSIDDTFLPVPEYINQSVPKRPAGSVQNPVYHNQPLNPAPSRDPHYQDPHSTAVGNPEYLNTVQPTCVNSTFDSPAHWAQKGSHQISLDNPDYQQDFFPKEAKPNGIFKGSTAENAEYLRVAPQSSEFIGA

Structure (SMILES)	composite z-score [1]	z-score [2]	z-score [3]	z-score [4]	composite z-score [5]	z-score [6]	composite z-score [7]	composite z-score [8]	composite z-score [9]	composite z-score [10]	composite z-score [11]	composite z-score [12]	composite z-score [13]	z-score [14]	composite z-score [15]	composite z-score [16]	composite z-score [17]	composite z-score [18]	composite z-score [19]	composite z-score [20]
C=CCNC(=O)[C@H]1[C@@H]2C(=O)O[C@@H](c3ccccc3)[C@@H](c3ccccc3)N2[C@@H](c2ccc(O)cc2)[C@]12C(=O)N(C(=O)OCCOC)c1ccc(C#CC3=CCCCC3)cc12	1.54	0.576 (inactive)	0.111 (inactive)	1.12 (inactive)	3.14	0.111 (inactive)	0.862	1.78	1	-0.21	1.79	0.298	0.263	-0.75 (inactive)	0.966	1.32	0.205	0.969	0.23	1.34
COC(=O)CC=C[C@H](C)[C@@H](OCc1ccccc1Br)C(C)C	0.204	-0.0851 (inactive)	-0.552 (inactive)	0.393 (inactive)	-0.117	-0.295 (inactive)	-0.228	0.168	-0.0294	-0.167	-0.0201	-0.371	-0.397	-0.76 (inactive)	0.321	-0.243	0.195	0.285	0.292	0.0114
COc1ccc(COC(=O)NN=C2C[C@@H](O)[C@@H](O)[C@@H]3[C@@H]4C(=O)N(Cc5ccc6c(c5)OCO6)C(=O)[C@@H]4CC[C@@H]23)cc1	-0.291	-1.65 (inactive)	-0.654 (inactive)	-0.731 (inactive)	0.529	-0.486 (inactive)	0.63	-0.666	-0.303	-0.187	-0.454	0.911	1.39	-1.36 (inactive)	-0.0715	-0.52	-0.451	-0.226	-0.539	0.556
CO[C@H]1COC(=O)[C@H](C)NC(=O)[C@@H](C)COC(=O)CC=C[C@@H]1C	0.748	-0.156 (inactive)	0.473 (inactive)	-0.564 (inactive)	-0.498	0.2 (inactive)	-0.103	0.3	0.674	-0.02	1.38	-0.369	-0.786	-0.794 (inactive)	0.63	0.857	0.767	0.0078	0.829	-0.249
COC(=O)[C@@H]1N=C(c2ccc(OCCCO)cc2)O[C@@H]1c1ccccc1N=[N+]=[N-]	1.5	-2.6 (inactive)	-7.5 (inactive)	-1.15 (inactive)	3.01	1.2 (inactive)	0.19	-0.179	0.487	-0.027	1.47	1.14	1.37	-1.99 (inactive)	0.046	0.981	-0.356	-0.0503	-0.68	1.08

— PubChem BioAssay
